The sample as a whole holds a higher share of hits than the screen did.
ERK EGF block: qHTS Assay for Inhibitors of the ERK Signaling Pathway using a Homogeneous Screening Assay; Stimulation with EGF; HEK293-V1b, EGF-stimulated phospho-ERK AlphaScreen; Potency, µM (titrated, usually from 11.5 µM), inactives show at the highest dose activity change, negative = inhibition, hits mostly inhibitors; 130,000 compounds, 0.41% hits; active = well fitted inhibition curve with a large enough effect;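 also: plate controls were stimulated vehicle wells for no effect and unstimulated vehicle basal for full effect; nearly all actives have a fitted effect of over 55% in size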
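Phospho-ERK1/2 measured by AlphaScreen (SureFire) after 5 min 25 nM EGF stimulation of V1b-expressing HEK293 cells preincubated 30 min at 37C with titrated compounds; data scaled to DMSO and EGF controls, Hill-fitted AC50.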
Numbers without * were called inactive; ! = not confirmed by another sample; [ ] = dose if it differs, or a comment. Potency is read from the fitted curve at half-maximal effect.

SMILES	ERK EGF block
COc1ccc(-c2[nH]ncc2CN2CCC(OCc3ccccn3)CC2)c(F)c1	-1.7%[57.5 µM]
CCC(=O)O[C@@]1(C(=O)CCl)C(C)CC2C3CCC4=CC(=O)C=C[C@@]4(C)[C@]3(F)C(O)C[C@]21C (stereo not given in full)	9.5%
COC(=O)CC1[C@@]2(C)C[C@]34OC5(C)OC6(C7CC(=O)OC(c8ccoc8)[C@]7(C)CCC6(O5)[C@]13C)C(OC(C)=O)[C@]4(OC(C)=O)C2OC(C)=O (stereo not given in full)	19.3%
COc1ccc2c(c1)c(CC(=O)NCc1ccc3c(c1)OCO3)c(C)n2C(=O)c1ccc(Cl)cc1	-6.7%
O=[N+]([O-])c1ccc(COc2ccc(-c3[nH]ncc3-c3ccc(Cl)cc3)c(O)c2)cc1	5.8%
N[C@H](Cn1ccc(=O)n(Cc2ccccc2C(=O)O)c1=O)C(=O)O	-8.4%
COc1ccccc1-c1cncnc1NCc1cccc(C)c1	23.1%
O=C(NCc1ccccn1)C(=O)N/N=C/c1ccc2c(c1)OCO2	5.6%
COC(=O)N1CCC2(CCCN(Cc3ccc(C#N)cc3)C2)CC1	9.3%
CC1SC(c2ccc(F)cc2)NC1=O (stereo not given)	0.1%
Cn1c(C(=O)O)c(CC(=O)N2CCC(Cc3ccccc3)CC2)c2ccccc21	6.9%
O=C(N/N=C/c1cn(-c2ccccc2)nc1-c1cc2ccccc2o1)c1ccncc1	1.0%
O=C(c1ccncc1)N1CCC2(CCN(Cc3nccs3)CC2)CC1	9.4%
CCCC1CC(C(=O)N[C@H](C(C)O)C2OC(SC)[C@@H](O)C(O)C2O)N(C)C1 (stereo not given in full)	-1.7%
COc1ccc(C2c3ccc4ccccc4c3Oc3ncn(CCCO)c(=N)c32)cc1OC (stereo not given)	-9.9%[57.5 µM]
CN(C)c1ccc(C=NC(CO)C(O)c2ccc([N+](=O)[O-])cc2)cc1 (stereo not given)	10.7%[57.5 µM]
COc1ccc(CNc2ncnc3cc(Cl)ccc23)cc1	-11.5%
C[C@H]1[C@H]2CC[C@H]3[C@@H]4CC=C5C[C@@H](N(C)C)CC[C@]5(C)[C@H]4CC[C@]23CN1C	-9.4%
CCOC(=O)c1nc2ccccc2nc1C	2.3%
CN=c1scc(-c2ccco2)n1/N=C/c1ccc(O)c(O)c1	-4.5%
COc1ccc(NC(=O)Nc2cnccn2)cc1	2.5%[57.5 µM]
CC(=O)c1cccc(NC(=O)Nc2csc3c2CCCC3)c1	25.1µM*
CCOc1ccc(N=C2NC(=O)SC2CC(=O)OC)cc1 (stereo not given)	5.2%[57.5 µM]
COc1ccccc1C(=O)/C=C/c1ccc(N2CCCCC2)c([N+](=O)[O-])c1	15.8µM*
Cc1ccc(N=Nc2c(C)[nH]n(-c3ccccc3)c2=O)c(C)c1	1.7%
SMILES	ERK EGF block
COc1ccc2[nH]cc(CCNc3nc(-c4ccc(C(=O)N(C)C)cc4)nc4ccccc34)c2c1	12.1%
O=C(Oc1ccc(Nc2ncnc3ccccc23)cc1)c1cccnc1	28.2µM*
COc1cccc([C@@H]2Oc3ccc(Br)cc3C[C@H]2O)c1	2.4%
CC[C@H](C)[C@@H](NC(=O)O[C@@H]1C(=O)c2ccc(OC)cc2O[C@H]1c1cccc(C(F)(F)F)c1)C(=O)OC	-3.7%
O=C1/C(=C/c2ccncc2)N=C2CCCCCN12	-9.8%[57.5 µM]
COc1cc(/C=C2/C(=O)c3cccc([N+](=O)[O-])c3C2=O)c(Br)cc1O	28.2µM*
O=C(Nc1ccc(N2CCN(c3ncccc3C(F)(F)F)CC2)nc1)c1cccs1	14.1µM*
COc1ccc(-c2[nH]ncc2-c2csc(C)n2)c(O)c1	-5.4%
N#Cc1cccc(NC(=O)N2CC[C@@]3(CCCN(C(=O)c4cc(C(F)(F)F)cc(C(F)(F)F)c4)C3)C2)c1	-4.9%
Clc1ccccc1CNc1ncnc2nc[nH]c12	0.1%
COc1ccc(CCN(C)CCCOc2ccc(S(=O)(=O)c3[nH]c4ccccc4c3C(C)C)cc2)cc1OC	-13.3%
O=S(=O)(Cc1ccccc1)N=Nc1c(O)[nH]c2ccc(Br)cc12	2.0%[57.5 µM]
Cc1ccc(NC(=O)CSc2nnnn2-c2ccc3c(c2)OCO3)cc1C	2.5%
COc1ccccc1CNc1ncncc1-c1ccc(N(C)C)cc1	20µM*
C=CCC(C)(O)C(=O)OCC (stereo not given)	-7.3%
C[C@@H]1[C@H](C)CC[C@@]2(C(=O)O[C@H]3O[C@@H](CO[C@H]4O[C@@H](CO)[C@@H](O[C@H]5O[C@@H](C)[C@@H](O)[C@@H](O)[C@@H]5O)[C@@H](O)[C@@H]4O)[C@@H](O)[C@@H](O)[C@@H]3O)CC[C@]3(C)C(=CC[C@H]4[C@@]5(C)C[C@@H](O)[C@@H](O)[C@](C)(CO)[C@@H]5CC[C@@]43C)[C@@H]12	9.2%[25.7 µM]
CCOc1ccc(NC2=C(OC)C(=O)c3ccccc3C2=O)cc1	12.6µM*
Nc1c(O)ccc2c1C(=O)c1ccccc1C2=O	28.2µM*
O=C1CCC=C1C(O)c1ccc(Cl)cc1 (stereo not given)	-7.7%
CCOc1ccc(-c2csc(NNC3=NCCCCC3)n2)cc1	-4.6%
COCCCNC(=O)c1cc2cc(Br)ccc2oc1=O	5.5%
COc1ccc2c(c1)O[C@@H](c1ccc3c(c1)OCO3)[C@H](OC(=O)N[C@H]1CCCc3ccccc31)C2=O	4.4%
COc1cc2ncnc(NCc3ccccc3Cl)c2cc1OC	1.26µM*
CC(O)C(NS(=O)(=O)c1ccc(Cl)cc1)C(=O)OCC(=O)c1c[nH]c2ccccc12 (stereo not given)	9.3%
CN=c1scc(-c2ccccc2F)n1/N=C/c1ccc[nH]1	-2.6%
SMILES	ERK EGF block
CN1/C(=C/C=C(C#N)C#N)C=Cc2ccccc21	-10.5%[57.5 µM]
CCCn1c(-c2ccc(F)cc2)nc2c(NCCCCN(C)C)nc(C)nc21	4.0%
C[C@@](N)(C(=O)O)c1cccc(CC(=O)O)c1	-5.8%
CS(=O)(=O)n1nc(-c2ccc(Cl)cc2)nc1N	-5.2%
CC(C)CN1CC[C@@]2(CCCN(C(=O)c3ccco3)C2)C1	-3.2%
CC1=NN(c2ccccc2)C(=O)/C1=C\C=C1/N(C)c2ccccc2C1(C)C	12.6µM*
Cc1ccc2nc(-c3ccccc3)c(-c3ccccc3)nc2c1	-10.1%
CCOc1ccc(Nc2c3ccccc3nc3ccccc23)cc1	10.7%[57.5 µM]
O=[N+]([O-])c1cc(C(F)(F)F)cc([N+](=O)[O-])c1NN=C1CCCCC1	17.8µM*
CC[C@H](C)[C@@H](NC(=O)O[C@@H]1C(=O)c2ccc(OC)cc2O[C@H]1c1ccc2c(c1)OCO2)C(=O)OC	-9.6%
CC(=O)c1cccc(NC(=O)c2csc3c2CCCCC3)c1	-12.8%
O=C1NC(O)=NC1(c1ccccc1)c1ccccc1	-4.6%
C[n+]1cc2c3c(ccc2c2ccc4cc5c(cc4c21)OCO5)OCO3	25.1µM*!
COc1ccc(-c2cn[nH]c2-c2ccc(OCc3ccccc3F)cc2O)cc1OC	31.6µM*
Cc1cn([C@@H]2C[C@H](N=[N+]=N)[C@H](CO)O2)c(=O)[nH]c1=O	14.8%[25.7 µM]
N#CCCn1c(=O)c(-c2cccs2)nc2cnc(OCc3ccccc3)nc21	-4.3%
Cc1ccc2ncnc(Nc3cccc(C(=O)O)c3)c2c1	-3.3%[57.5 µM]
CCN(Cc1ccncc1)Cc1nc(CC2CC2)no1	0.4%
NNC(=S)Nc1ccc(Cl)cc1	-5.3%

Screens (PubChem)
